Measurements as given in PubChem BioAssay AID540333 (Southern Research Specialized Biocontainment Screening …, 2011).
In all, about 10,000 compounds went through this assay and about 320 (3.2%) were called active. What follows is part of a selection rich in actives, with near analogues and random picks from the rest. Values without a mark were called inactive. No stated cut-off is given here; in the data, active means CPE inhibition mostly above about 9.1% (no sharp cut-off); inactive means mostly below about 7.2%.

Assay: Dengue virus cytopathic effect inhibitors, cell-based, CPE readout, HTS (AID 540333)
Conditions: Dengue virus CPE inhibition in host cells, at 20 µM; stronger effect = higher value

SMILES | CPE inhibition
O=S(=O)(Nc1ccc(N=Nc2ccc(O)c3ccccc23)cc1)c1ccccc1 | 10.4% (active)
CCn1cc(Cl)c(C(=O)N2N=C(c3ccc4ccccc4c3)CC2c2ccccc2O)n1 (centres undefined) | 10% (active)
Cc1ccc(NNC(=O)C(O)(c2cccc(C(F)(F)F)c2)c2cccc(C(F)(F)F)c2)cc1 | 7.56%
NNC(=O)CNC(c1ccccc1)c1cc(Br)ccc1NC(=O)c1cccc(Cl)c1 (centres undefined) | 0.305%
COc1cc(/C=C2\SC(N)=NC2=O)ccc1OCC(=O)Nc1ccc(C)cc1 | 1.51%
CCOc1cc(/C=N/NC(=O)CSc2nncn2C)ccc1OC(=O)c1ccc(Cl)cc1 | 1.75%
Cc1ccc(Oc2nc3ccccn3c(=O)c2/C=C(\C#N)C(=O)Nc2c(C)n(C)n(-c3ccccc3)c2=O)c(C)c1 | 0.875%
COC(=O)NNC(=O)COc1ccc2ccccc2c1Br | inactive
O=C(Nc1cccc(Cl)c1)Nc1ccc2c(c1)C(=O)OC2 | inactive
COc1ccc(CCN=C(N)NS(=O)(=O)c2ccc3ccccc3c2)cc1 | inactive
CCOC(=O)c1c(C)[nH]c(C=O)c1Cc1cccc(Cl)c1 | 14.8% (active)
O=C1C(Cc2cccc([N+](=O)[O-])c2)SC(=Nc2ccccc2)N1c1ccccc1 (centres undefined) | 2.22%
COc1ccccc1C(NC(=O)C1CCCCC1)c1c(O)ccc2ccccc12 (centres undefined) | 0.755%
Cc1cc(C)cc(NC(=O)CSc2nc3c(oc4ccccc43)c(=O)n2-c2ccccc2)c1 | 0.68%
CC(C)[C@H](NC(=O)c1ccccc1)C(=O)OCC(=O)N1CCCCCC1 | 1.74%
COc1cc2c(cc1OC)CN(c1ccc([N+](=O)[O-])cc1C#N)CC2 | 0.37%
COc1ccc2c(c1)[C@H]1[C@H](CO2)[C@H](c2ccccc2)[C@]2(C)C(=O)Nc3cc(OC)c(OC)cc3C(=O)N12 | 2%
CCc1ccc(-c2nc(NC(=O)c3ccc(OCC(=O)Nc4ccc(F)cc4)c(OC)c3)sc2C)cc1 | 0.375%
CCN1C(=O)[C@H]2[C@@H](c3ccc(-c4ccc(Cl)c(Cl)c4)cc3)N3CCCC[C@@]3(C(=O)OC)[C@H]2C1=O | 15.9% (active)
NS(=O)(=O)c1ccc(NC(=O)COC(=O)C2(c3ccc(F)cc3)CCCC2)cc1 | 0.475%
CC(C)NC(=O)/C(C#N)=C/c1cccc(NC(=O)c2ccccc2Cl)c1 | 3.16%
CCOc1ccccc1NC(=O)c1cc(C(=O)c2cc(OC)ccc2O)coc1=N | inactive
O=C1CC(N2C(=O)/C(=C/C=C/c3ccccc3)SC2=S)C(=O)N1c1ccccc1 (centres undefined) | 9.17% (active)
CC(C)Oc1ccc(C(CC(=O)N(C)CCC#N)c2ccc(F)cc2)cc1 (centres undefined) | 0.65%
COC(=O)c1ccc(CNC(=O)COC(=O)CC23CC4CC(CC(Br)(C4)C2)C3)cc1 | inactive
O=C(CCc1ccccc1)NCCSCc1c(F)cccc1Cl | inactive
CCc1cccc(CC)c1NC(=O)C1CN(S(=O)(=O)c2ccccc2)CCN1S(=O)(=O)c1ccccc1 (centres undefined) | 1.21%

SMILES | CPE inhibition
COc1ccc(C(=O)N[C@H](C(=O)OCC(=O)NC(=O)c2cccn2C)C(C)C)cc1 | inactive
CC(NC(=S)N1CCOCC1)c1ccccc1 (centres undefined) | inactive
COc1ccccc1NC(=S)N1CCN(C/C=C/c2ccccc2)CC1 | 0.46%
COC(=O)c1c(NC(NC(=O)C(C)C)C(Cl)(Cl)Cl)sc2c1CCC2 (centres undefined) | 13.8% (active)
Cc1ccc(C)c(S(=O)(=O)Nc2nc(C)c(C(=O)Nc3ccccc3)s2)c1 | inactive
CC(C)(C)[C@H]1C=C(C(=O)Nc2ccccc2)O[C@@H](OCCCCO)C1 | inactive
Cc1ccc(NC(=O)c2cc3c(s2)CCCC3)cc1S(=O)(=O)Nc1ccccc1Cl | 1.93%
O=S(=O)(c1ccc(-c2csc(Nc3ccc(Br)cc3)n2)cc1)N1CCCC1 | 5.89%
COc1ccc(NCc2ccc([N+](=O)[O-])s2)c(OC)c1 | 11.8% (active)
CC(Sc1ncnc2ccccc12)C(=O)Nc1ccc2c(c1)OCCO2 (centres undefined) | 12.4% (active)
Cn1c(C=O)c(C#Cc2ccccc2)c2ccccc21 | inactive
CCc1ccc(OCC(=O)NC(NC(=S)Nc2ccccc2OC)C(Cl)(Cl)Cl)cc1 (centres undefined) | 12.2% (active)
Fc1ccc(CSc2ncnc3scc(-c4ccccc4)c23)cc1 | 1.17%
COc1ccc(C2=NN(C(=O)CSc3nc4ccccc4s3)C(c3ccc(OC)cc3)C2)cc1 (centres undefined) | 2.96%
CCOC(=O)c1c(NC(=O)CN2C(=O)NC3(CCCCC3)C2=O)sc(C)c1-c1ccc(C)cc1 | 9.96%
CCOc1cc2c3c(c1)C1(C(=O)N3C(C)(C)CC2C)C(C#N)=C(N)N2C(=C1C#N)Nc1ccccc12 (centres undefined) | 2.12%
Cc1cccc(NC(=O)CN2C(=O)N/C(=C/c3cc(C)n(-c4ccncc4)c3C)C2=O)c1 | inactive
COc1ccc(C2C3CCCCC3(O)CCN2C(=O)c2cccs2)cc1 (centres undefined) | 2.42%
CCOC(=O)/C=C/C(=O)OCC(=O)NC(c1ccccc1)c1ccccc1 | 0.285%
CCOC(=O)c1cc(-c2ccccc2)sc1NC(=O)C(C)C | 0.57%
Cc1ccc(C(=O)OC(C(=O)Nc2ccc(Cl)cc2C(F)(F)F)c2ccccc2)cc1 (centres undefined) | 7.33%
N#CC1=C(N)Oc2cc(O)c(C=Nc3ccccc3)cc2C1c1ccccc1 (centres undefined) | 5.12%
CC(=O)c1ccc(NC(=O)CN2C(=O)/C(=C/C(C)=C/c3ccccc3)SC2=S)cc1 | 0.22%
COc1ccc(OCCCC(=O)Nc2cccc([N+](=O)[O-])c2C)cc1 | inactive
CCc1ccc(OC(C)c2nnc(SCC(=O)Nc3ncccc3C)n2C)cc1 (centres undefined) | 0.355%
CCOC(=O)[C@H]1[C@H]2COc3ccccc3[C@@H]2N2C(=O)c3cc(Cl)ccc3NC(=O)[C@@]12C | 4.61%
Cc1ccc(-c2nc(N)sc2CC(=O)OCC(=O)NCC2CCCO2)cc1 (centres undefined) | inactive
